Test results taken from PubChem BioAssay (EPA / NIEHS).
Values joined by “and” are separate entries in the source; they are usually repeats but may differ in a detail not shown here. Identical values can stand only once. Results filed as inconclusive are left out. A structure can be active in one record and inactive in another. Active and inactive are the calls of the source. The calls were made as follows, unless noted: active = hit-call score of the fitted dose curve at least 0.9, where 1 is the maximum; inactive = score below 0.9.

Columns and labels:
[1] = CCTE_Shafer_MEA_dev_network_spike_number: CCTE's Neural Network Formation Assay for Number of Network Spikes, Shafer Lab (AID 2284048);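 also: synchronized bursts across electrodes counted on days 5 7 9 12 and integrated as AUC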;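 as to AC50: fit as a loss of signal meaning fewer network spikes than DMSO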
Outline: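 Primary rat cortical neurons on PEI/laminin 48-well MEA plates, dosed from plating day 0 for 12 days, renewed at DIV 5 and 9. Network spike counts recorded DIV 5, 7, 9, 12, collapsed as trapezoidal AUC; DMSO baseline.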

[2] = CCTE_Shafer_MEA_dev_network_spike_peak: CCTE's Neural Network Formation Assay for Mean Number of Electrodes in Network Spike, Shafer Lab (AID 2284049);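 as to AC50: fitted for loss of signal meaning fewer electrodes in network spikes than DMSO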
Outline: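 Network-spike peak electrode count from recordings on days 5, 7, 9 and 12 was combined as trapezoidal area under the curve. Rat cortical cultures were treated continuously from plating, with compound renewed at each feed (DIV 5, 9); fits versus DMSO.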

DIO2 (gene 1734) = test: CCTE_GLTED_hDIO2: CCTE's human Deiodinase 2 (DIO2) Inhibition Assay, Great Lakes Toxicology and Ecology Division (GLTED) Lab (AID 2284050; active = hit-call score of the fitted dose curve at least 0.9, where 1 is the maximum)
Outline: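 Cell-free human DIO2 incubated 3 h with chemical; liberated iodide quantified by Sandell-Kolthoff absorbance. Triplicate plates; loss of signal fitted vs DMSO.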

[3] = CCTE_Shafer_MEA_dev_spike_duration_mean: CCTE's Neural Network Formation Assay for Mean Spike Duration, Shafer Lab (AID 2284051);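 also: mean network spike duration pooled as area under curve over DIV 5 to 12 recordings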;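 as to AC50: potency for a decrease in mean network spike duration versus DMSO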
Outline: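 Rat cortical primary cultures, 48-well MEA (16 electrodes/well); compound from plating, renewed DIV 5, 9. Network spike duration (AxIS adaptive detector) recorded DIV 5/7/9/12, combined as trapezoidal AUC; loss direction vs DMSO.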

[4] = CCTE_Shafer_MEA_dev_network_spike_duration_std: CCTE's Neural Network Formation Assay for Standard Deviation of Network Spike Duration, Shafer Lab (AID 2284052);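 also: hits are decreases in network spike duration SD versus DMSO vehicle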
Outline: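 Rat cortical cultures, 1.5 x 10^5 cells/well, exposed continuously from plating to DIV 12 with media/compound renewal at DIV 5, 9. Spontaneous activity recorded DIV 5/7/9/12, AxIS adaptive spike detector; AUC across days; negative direction vs DMSO.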

[5] = CCTE_Shafer_MEA_dev_per_network_spike_spike_number_mean: CCTE's Neural Network Formation Assay for Mean Number of Spikes in a Network Spike, Shafer Lab (AID 2284053);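 as to AC50: fitted as decrease in spikes per network spike relative to DMSO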
Description: CCTE_Shafer_MEA_dev assay is conducted using Axion Biosystems 48 well microelectrode array (MEA) plates and Maestro recording system. Each well of the MEA plate contains a grid of 16 microelectrodes embedded in the culture surface. Electrically active cells, such as neurons, can be cultured over the electrodes, and electrical activity in these cells can be recorded extracellularly. The spontaneous firing of neurons is captured from each electrode on a microsecond timescale providing both temporally and spatially precise data. […] The CCTE_Shafer_MEA_dev assay uses primary cultures of rat cortical neurons. Recordings are made on days post-plating 5, 7, 9 and 12. As these cultures mature over time, neural networks develop functional activity and form cohesive networks in which electrical activity can be highly coordinated. CCTE_Shafer_MEA_dev_per_network_spike_spike_number_mean is 1 of 19 assay components of the CCTE_Shafer_MEA_dev assay. It measures the average number of spikes (action potential firings) in a network spike (temporally-clustered group of spikes across multiple electrodes) as the number of spikes that occur within a 0.05 s time window at the peak of a network spike divided by the total number of network spikes during a recording in a microelectrode array (MEA) using Axion Biosystems Maestro 768 channel amplifier with the AxIS adaptive spike detector. To collapse across multiple recordings made on days post-plating 5, 7, 9 and 12, the trapezoidal area-under-the-curve of the component is calculated.Data from the assay component CCTE_Shafer_MEA_dev_per_network_spike_spike_number_mean was analyzed into 1 assay endpoint. This assay endpoint, CCTE_Shafer_MEA_dev_per_network_spike_spike_number_mean, was analyzed in the negative analysis fitting direction relative to DMSO as the negative control and baseline of activity. Using a type of functional reporter, gain or loss-of-signal activity can be used to understand electrical activity.
On the day prior to culture, each well was coated thoroughly with 150 uL of 0.05% polyethyleneimine (PEI, Sigma Cat P3143) in 50 mM HEPES (Sigma Cat H7523) at a pH of 8. The plate was incubated at 37C for one hour. PEI was rinsed out with 500 uL of sterile water three times. Plates were stored at 4C until the day of culture. This culture was plated at a seeding density of 1.5 x 10^5 cells/well on a 48-well MEA plate, prepared as described above. Cells were administered via a 25 uL media/laminin ([…]; Sigma Cat L2020-1MG) drop directly onto the microelectrode array, as adding the cells with the laminin results in better attachment than pre-coating with laminin. After 2 hours, an additional 475 uL of cortical media was added and the cells returned to the incubator. Exposure starts at day 0 of plating and is continued over twelve days of network development until the experiment is terminated. Cells are fed with fresh medium on DIV 5 and 9, following the recordings on those days. The entire volume of media in the well is exchanged and any vehicle or compound treatment is renewed. Complete details are found in OP-NHEERL/ISTD/SBB/TJS/2015-03-r0 (available on request, email shafer.tim@epa.gov). Measurement of the electrical activity is non-invasive, and recordings can be made from the same plate over multiple different days of the culture. In cortical neurons, this allows for the measurement of extracellular action potentials over the period during which networks form in the MEA plate.

[6] = CCTE_Shafer_MEA_dev_per_network_spike_spike_percent: CCTE's Neural Network Formation Assay for Percent of Spikes in a Network Spike, Shafer Lab (AID 2284054)
Outline: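 Rat primary cortical neurons were grown on 48-well MEA plates (16 electrodes/well), exposed from plating day 0 through day 12, with treatment renewed on DIV 5 and 9. Percent of spikes within 0.05 s network-spike peaks was measured, summarised as AUC across days 5, 7, 9, 12.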

DIO3 (gene 1735) = test: CCTE_GLTED_hDIO3: CCTE's human Deiodinase 3 (DIO3) Inhibition Assay, Great Lakes Toxicology and Ecology Division (GLTED) Lab (AID 2284055; active = hit-call score of the fitted dose curve at least 0.9, where 1 is the maximum;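 as to AC50: potency is for inhibition seen as loss of released iodide signal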)
Outline: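 Human DIO3 from an adenovirus expression system is incubated 3 h with test chemical. Released iodide is quantified by Sandell-Kolthoff absorbance, in triplicate plates. Loss of signal is fitted relative to DMSO.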

[7] = CCTE_Shafer_MEA_dev_LDH: CCTE's Lactate Dehydrogenase Assay for Cytotoxicity in the Neural Network Formation Assay, Shafer Lab (AID 2284068; active = hit-call score of the fitted dose curve at least 0.9, where 1 is the maximum;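 also: exposure for twelve days from plating with re-dosing on DIV 5 and 9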)
Outline: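 Rat cortical primary neurons, MEA culture; dosing day 0–12, full medium plus compound exchange DIV 5, 9. Read-out: LDH enzyme activity, spectrophotometric. DMSO = negative control/baseline; signal loss → cytotoxicity.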

[8] = UKN5_HCS_SBAD2_cell_viability: Viability Assessment in the University of Konstanz (UKN) Leist Lab Neurite Outgrowth Assay in human iPSC-derived immature Dorsal Root Ganglia Neurons (UKN5) (AID 2284056)
Outline: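 iPSC-derived immature peripheral neurons (SBAD2) seeded on Matrigel with CHIR99021, SU5402 and DAPT, dosed 1 h later for 24 h. Viability from Hoechst H-33342 and calcein-AM live staining, high-content imaging; bidirectional fit versus DMSO.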

Measured: AC50

CC/C(=C(\c1ccccc1)c1ccc(OCCN(C)C)cc1)c1ccccc1
inactive: DIO3 (gene 1735)
active: [1] 1.87 µM | [2] 0.209 µM | DIO2 (gene 1734) 46.5 µM and 46.3 µM | [3] 0.35 µM | [4] 0.273 µM | [5] 0.0668 µM | [6] 3.89 µM | DIO3 (gene 1735) 84.2 µM | [7] 2.87 µM

C[C@]12CC[C@@H]3c4ccc(O)cc4CC[C@H]3[C@@H]1CC[C@@H]2O
not listed: DIO2 (gene 1734) | DIO3 (gene 1735) | [8]
inactive: all other assays above

CCCCC(CC)COC(=O)COc1ccc(Cl)cc1C (stereo not given)
inactive: [1] | [2] | [3] | [4] | [5] | [6]

CCCCCCCCOC(=O)c1ccc(O)cc1
active: DIO2 (gene 1734) 92.9 µM | DIO3 (gene 1735) 30.7 µM

N#CCCNCCC#N
not listed: DIO2 (gene 1734) | DIO3 (gene 1735) | [8]
inactive: all other assays above

C=C(C)C(=O)OCCC(C)OC(=O)C(=C)C (stereo not given)
active: DIO2 (gene 1734) 49.6 µM | DIO3 (gene 1735) 36.9 µM

CCCCC/C=C\C=C\C(=O)OCC
active: DIO2 (gene 1734) 44.2 µM | DIO3 (gene 1735) 26.6 µM

CC(=O)OC/C=C(C)/C=C/C=C(C)/C=C/C1=C(C)CCCC1(C)C
active: DIO2 (gene 1734) 52.6 µM | DIO3 (gene 1735) 37.8 µM

O=C(c1ccc(OCCN2CCCCC2)cc1)c1c(-c2ccc(O)cc2)sc2cc(O)ccc12
active: DIO2 (gene 1734) 99.1 µM

c1ccc2scnc2c1
not listed: DIO2 (gene 1734) | DIO3 (gene 1735) | [8]
inactive: all other assays above

N[C@@H](CCC(=O)O)C(=O)O
inactive: [2] | [3] | [4] | [5] | [6] | [7]

CC(C)Cc1ccc(C(C)C(=O)O)cc1 (stereo not given)
active: [2] 15 µM | [6] 15 µM | [7] 15 µM
not listed: DIO2 (gene 1734) | DIO3 (gene 1735)
inactive: all other assays above
